Experimental data: PubChem BioAssay (NCI)
This is part of a sample that, as a whole, favours compounds with a hit. Of some 83,000 tested, about 20% had one in any assay.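 How to read the values: 0–100, growth inhibition (40 = 60% inhibited); 0, no net growth; -100 to 0, cell death (-40 = 40% of starting cells died; -100 = all dead).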 Values without a mark were called inactive. Calls of active or inactive are those of the source. Rule for the calls: active = growth percent below 10; inactive = the rest.

Key:
Assay in all cases: NCI-60 one-dose screen, 48 h (100 = growth as untreated, 0 = no growth, -100 = all killed)
Details in all cases: 10 µM
NCI-H23 lung = tested on: NCI-H23 lung
NCI-H226 lung = tested on: NCI-H226 lung
NCI-H322M lung = tested on: NCI-H322M lung
HOP-62 NSCLC = tested on: HOP-62 NSCLC
NCI-H460 lung = tested on: NCI-H460 lung
NCI-H522 lung = tested on: NCI-H522 lung
A549/ATCC NSCLC = tested on: A549/ATCC NSCLC
786-0 renal = tested on: 786-0 renal
COLO 205 colon = tested on: COLO 205 colon

Compound | growth (NCI-H23 lung) | growth (NCI-H226 lung) | growth (NCI-H322M lung) | growth (HOP-62 NSCLC) | growth (NCI-H460 lung) | growth (NCI-H522 lung) | growth (A549/ATCC NSCLC) | growth (786-0 renal) | growth (COLO 205 colon)
S=C(Nc1ccccc1)N1CCCCC1 | 99.9% | 89.6% | 99% | 90.9% | 110% | 94.9% | 99.2% | 102% | 
CC1CCC(C(=O)O)N1 (centres undefined) | 89.2% | 97.3% | 95.2% | 93.9% | 115% | 91.3% | 99.4% | 100% | 
CC(=O)c1ccc(C(C)(C)C)cc1 | 95.7% | 98.4% | 104% | 91.9% | 106% | 99.6% | 101% | 100% | 
O=c1cc(-c2ccccc2)[nH]c(=S)[nH]1 | 101% | 103% | 97.6% | 108% | 108% | 89.3% | 104% | 97.5% | 119%
Cc1ccncc1C(N)=O | 119% | 95.4% | 104% | 98.6% | 101% | 101% | 108% | 106% | 124%
Cc1cc(C)cc(NCCC#N)c1 | 108% | 112% | 118% | 115% | 107% | 106% | 151% | 111% | 131%
NC(N)=Nc1cc2ccccc2c2ccccc12 | 86.7% | 89.5% | 98.7% | 101% | 86.8% | -49.2% (active) | 27.8% | 90.6% | 44.9%
CN(C)c1ccc2nc3ccc(=N)cc-3sc2c1 | 14.7% | 77.1% | 85.4% | 54.4% | 56.7% | 14.7% | 13.6% | 66.2% | 
OCc1ccc(-c2ccc(-c3ccc(CO)s3)o2)s1 | 47.5% | -23.9% (active) | 55.3% | 67.1% | -4.49% (active) | 25.9% | 19.8% | 30.2% | 13.1%
Cc1cccc([N+](=O)[O-])c1Cl | 96.4% | 98.2% | 105% | 103% | 108% | 116% | 104% | 102% | 109%
O=C(O)C(O)c1ccccc1 (centres undefined) | 101% | 99.1% | 99.6% | 116% | 107% | 103% | 105% | 98.8% | 109%
CCCCC/C=N/Nc1nc(C)cc(=O)[nH]1 | 98.7% | 97.5% | 100% | 117% | 107% | 112% | 86.8% | 102% | 121%
Cc1cc(=O)[nH]c(NN=C2CCCC2)n1 | 122% | 101% | 108% | 105% | 116% | 103% | 123% | 102% | 118%
NC(C(=O)O)C(O)c1ccco1 (centres undefined) | 108% | 96.6% | 107% | 104% | 108% | 137% | 102% | 98.3% | 102%
CC(=O)c1ccc2c(ccc3ccccc32)c1 | 102% | 94% | 105% | 115% | 101% | 93.1% | 95.3% | 91% | 111%
O=C(O)CCCCNC(=O)c1ccccc1 | 91% | 92.3% | 106% | 90.8% | 106% | 89.4% | 98.4% | 97.5% | 108%
CN(C)CCN(Cc1ccccc1)c1ccccc1 | 99.8% | 109% | 110% | 107% | 104% | 104% | 106% | 105% | 118%
CCN(CC)c1ccc2nc3ccc(=[N+](CC)CC)cc-3oc2c1 | -46.2% (active) | -46.9% (active) | 10.7% | 1.25% (active) | 6.72% (active) | -29.6% (active) | 18.5% | 34.9% | -69.9% (active)
CCN(CC)C(=O)/C=C(/C)c1ccccc1 | 96.5% | 97.2% | 106% | 109% | 104% | 107% | 113% | 101% | 106%
C#CC(C)(O)c1ccc(Cl)cc1 (centres undefined) | 92.4% | 78.2% | 99.9% | 84.6% | 104% | 91.4% | 99.2% | 95.5% | 103%
NC(=O)NC(=O)c1ccc(Cl)cc1 | 103% | 102% | 94.3% | 94.4% | 108% | 79.5% | 108% | 99.6% | 105%
Cc1cc(/C=C/c2ccc3cc(N(C)C)ccc3[n+]2C)c(C)n1-c1ccccc1 | -6.43% (active) | -75.1% (active) | 2.15% (active) | -81.5% (active) | -64.8% (active) | -31.7% (active) | -44.9% (active) | -15.9% (active) | -79.5% (active)
